In the supplement of paper PMC10849652:
Targets with a hit are over-represented here; the source holds about 7,900 in all. About 0.6% of all pairs of compound and target were hits.

Key:
Experiment in all cases: log2 fold change, soluble protein after heating vs DMSO (PISA); higher = thermal stabilisation; K562 cells, 10 uM, 30 min; active = over 0.2 and 3.5 SD of the protein, either way, in both replicates (recomputed)
[1] = compound: CC1=C(C=C(C=C1)NC(=O)C2=CC(=CC=C2)C(C)(C)C#N)NC3=CC4=C(C=C3)N=CN(C4=O)C
In short: (§1)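 Soluble protein was defined as the supernatant after 21,000xg for 90 min. It came from K562 cells at 2×10^6 cells/mL given 10 μM compound for 30 min, heated in aliquots for 3 min across 48°C-58°C, pooled, and extracted in PBS with 0.5% NP-40 at 4°C, and was quantified by TMTpro 16plex LC-MS/MS with equalised channel sums. Thermal stability against control samples, from duplicates, is reported as log2 fold change.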

[2] = compound: CC1=C(C=C(C=C1)NC(=O)C2=CC(=CC=C2)N(C)C)NC(=O)C3=CC=C(C=C3)O
In short: as §1

[3] = compound: CC1=CC=C(C=C1)SC2=C3C=C(SC3=CN=C2)C(=O)N
In short: as §1

[4] = compound: CC1=NC(=CC=C1)C2=C(N=C(N2)C(C)(C)C)C3=CC4=NC=CN=C4C=C3
In short: as §1

[5] = compound: CCCCN(Cc1ccc(C(=O)NO)cc1)C(=O)Nc1ccccc1 [Nexturastat A]
In short: as §1

[6] = compound: CCCS(=O)(=O)Nc1ccc(F)c(C(=O)c2c[nH]c3ncc(-c4ccc(Cl)cc4)cc23)c1F [vemurafenib]
In short: as §1

[7] = compound: CCCS(=O)(=O)Nc1ccc(F)c(C(=O)c2c[nH]c3ncc(Cl)cc23)c1F
In short: as §1

[8] = compound: CCCc1cc(C)[nH]c(=O)c1CNC(=O)c1cc(-c2ccnc(N3CCN(C)CC3)c2)cc2c1cnn2C(C)C
In short: as §1

[9] = compound: CCN(CC)Cc1ccc2cc(COC(=O)Nc3ccc(C(=O)NO)cc3)ccc2c1 [givinostat]
In short: as §1

[10] = compound: CCN(CCCOc1ccc2c(Nc3cc(CC(=O)Nc4cccc(F)c4)[nH]n3)ncnc2c1)CCOP(=O)(O)O [barasertib]
In short: as §1

[11] = compound: CC[C@@H]1C(=O)N(C)c2cnc(Nc3ccc(C(=O)NC4CCN(C)CC4)cc3OC)nc2N1C1CCCC1
In short: as §1

[12] = compound: CC[C@@H]1C(=O)N(C)c2cnc(Nc3ccc(C(=O)N[C@H]4CC[C@H](N5CCN(CC6CC6)CC5)CC4)cc3OC)nc2N1C(C)C [volasertib]
In short: as §1

[13] = compound: CC[C@H](C)N1C=C(C2=C(C=C(C=C21)C3=CN=C(C=C3)N4CCNCC4)C(=O)NCC5=C(C=C(NC5=O)C)C)C
In short: as §1

[14] = compound: CC[C@H](C)[C@@H](C(=O)N[C@@H]([C@@H](C)O)C(=O)N[C@@H](CC(C)C)C(=O)[C@]1(CO1)C)NC(=O)[C@H]([C@@H](C)CC)N(C)C(=O)C [epoxomicin]
In short: as §1

[15] = compound: CCn1c(C(=O)N(C2CC2)C2CC2)cc2c3c(ncn3C)c(Nc3cc(C)n(C)n3)nc21
In short: as §1

[16] = compound: CCn1cc(-c2ccnc3[nH]c(-c4cccc(CN(C)C)c4)cc23)c(-c2ccc(NC(=O)N(C)C)cc2)n1
In short: as §1

[17] = compound: CN(C)CC(=O)Nc1ccc2[nH]c(=O)c3ccccc3c2c1
In short: as §1

[18] = compound: CN(CCOC1=CC=C(C=C1)C[C@H]2C(=O)NC(=O)S2)C3=CC=CC=N3 (racemic) [rosiglitazone]
In short: as §1

[19] = compound: CN1C2=C(C3=C1C(=O)N(N=C3)CC4=CC(=CC=C4)N)SC(=C2)S(=O)C
In short: as §1

[20] = compound: CN1CCC(CNc2ccc3ncc(-c4cccc(OC(F)(F)F)c4)n3n2)CC1
In short: as §1

Measured: log2 fold change

SETD3 (UniProt Q86TU7)
Sequence of UniProt Q86TU7 (Q86TU7 whole entry, looked up): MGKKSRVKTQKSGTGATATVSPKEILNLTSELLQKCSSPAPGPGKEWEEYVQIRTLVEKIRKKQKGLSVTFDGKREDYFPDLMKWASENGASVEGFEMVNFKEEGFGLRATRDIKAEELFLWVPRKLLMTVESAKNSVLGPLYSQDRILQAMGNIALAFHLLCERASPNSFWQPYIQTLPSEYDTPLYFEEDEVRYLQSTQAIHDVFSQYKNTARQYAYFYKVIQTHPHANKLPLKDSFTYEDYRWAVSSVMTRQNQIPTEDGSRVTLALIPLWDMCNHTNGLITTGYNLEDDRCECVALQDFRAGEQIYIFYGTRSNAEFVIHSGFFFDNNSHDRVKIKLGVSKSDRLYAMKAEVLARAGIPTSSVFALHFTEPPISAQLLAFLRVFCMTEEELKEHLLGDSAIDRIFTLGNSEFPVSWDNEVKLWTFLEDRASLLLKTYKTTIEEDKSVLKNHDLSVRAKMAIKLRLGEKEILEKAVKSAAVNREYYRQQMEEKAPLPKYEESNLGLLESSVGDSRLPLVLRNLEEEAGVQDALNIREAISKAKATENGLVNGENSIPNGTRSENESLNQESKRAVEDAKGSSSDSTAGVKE
inactive: [1] -0.008 | [2] 0.029 | [3] -0.01 | [4] 0.046 | [5] -0.024 | [6] 0.035 | [7] -0.01 | [8] 0.034 | [9] -0.037 | [10] 0.026 | [11] -0.017 | [12] -0.018 | [13] 0.055 | [14] -0.024 | [15] -0.004 | [16] -0.002 | [17] -0.02 | [18] 0.015 | [19] -0.056 | [20] 0.06

RAB5C isoform 2 (UniProt P51148)
Sequence of UniProt P51148 (P51148 whole entry, looked up): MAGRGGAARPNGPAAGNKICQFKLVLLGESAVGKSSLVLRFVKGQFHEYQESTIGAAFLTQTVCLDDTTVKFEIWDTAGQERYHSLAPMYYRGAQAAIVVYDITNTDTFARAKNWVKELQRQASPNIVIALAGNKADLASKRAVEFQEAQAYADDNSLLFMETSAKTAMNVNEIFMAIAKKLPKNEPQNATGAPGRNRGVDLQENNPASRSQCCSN
inactive: [1] 0.069 | [2] -0.02 | [3] 0.02 | [4] 0.01 | [5] -0.029 | [6] 0.015 | [7] 0.008 | [8] -0.017 | [9] 0.006 | [10] -0.031 | [11] 0.004 | [12] 0.045 | [13] -0.024 | [14] 0 | [15] 0.029 | [16] -0.002 | [17] 0 | [18] -0.011 | [19] -0.032 | [20] 0.018

RBM39 (UniProt Q14498)
Sequence of UniProt Q14498 (Q14498 whole entry, looked up): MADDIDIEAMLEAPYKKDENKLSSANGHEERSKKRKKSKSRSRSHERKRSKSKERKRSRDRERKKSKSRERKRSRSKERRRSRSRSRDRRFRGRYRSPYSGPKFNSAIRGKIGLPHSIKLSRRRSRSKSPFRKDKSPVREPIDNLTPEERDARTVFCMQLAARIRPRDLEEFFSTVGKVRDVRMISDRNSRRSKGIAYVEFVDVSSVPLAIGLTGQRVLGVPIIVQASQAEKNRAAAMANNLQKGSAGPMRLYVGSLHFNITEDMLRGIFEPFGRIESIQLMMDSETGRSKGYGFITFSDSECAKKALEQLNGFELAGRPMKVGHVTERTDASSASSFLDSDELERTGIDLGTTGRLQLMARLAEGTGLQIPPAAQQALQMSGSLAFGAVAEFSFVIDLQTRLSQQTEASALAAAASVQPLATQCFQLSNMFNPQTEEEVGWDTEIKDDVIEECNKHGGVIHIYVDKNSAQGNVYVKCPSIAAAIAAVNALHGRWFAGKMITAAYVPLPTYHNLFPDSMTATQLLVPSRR
inactive: [1] -0.035 | [2] 0 | [3] -0.011 | [4] 0.071 | [5] 0.043 | [6] 0.084 | [7] 0.083 | [8] 0.034 | [9] 0.131 | [10] 0.012 | [11] -0.183 | [13] 0.038 | [14] -0.027 | [15] -0.057 | [16] 0.079 | [17] 0.013 | [18] 0.025 | [19] 0.071 | [20] -0.045
active: [12] -0.487

RIOK2 (UniProt Q9BVS4)
Sequence of UniProt Q9BVS4 (Q9BVS4 whole entry, looked up): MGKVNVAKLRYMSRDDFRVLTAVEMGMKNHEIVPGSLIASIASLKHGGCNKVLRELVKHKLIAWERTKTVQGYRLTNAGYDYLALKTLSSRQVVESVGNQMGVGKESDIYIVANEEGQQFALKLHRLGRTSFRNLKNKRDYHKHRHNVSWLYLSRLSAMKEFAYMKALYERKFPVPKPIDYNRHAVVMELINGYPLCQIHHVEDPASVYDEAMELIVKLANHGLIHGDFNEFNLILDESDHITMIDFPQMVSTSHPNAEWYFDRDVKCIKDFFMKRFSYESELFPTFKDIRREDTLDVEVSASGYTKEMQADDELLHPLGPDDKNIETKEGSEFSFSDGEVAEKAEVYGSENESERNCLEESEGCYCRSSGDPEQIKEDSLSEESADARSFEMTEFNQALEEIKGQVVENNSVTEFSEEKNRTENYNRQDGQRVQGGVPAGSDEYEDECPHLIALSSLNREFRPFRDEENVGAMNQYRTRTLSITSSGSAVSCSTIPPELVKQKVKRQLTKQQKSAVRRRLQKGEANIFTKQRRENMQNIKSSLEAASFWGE
inactive: [1] 0.035 | [2] 0.006 | [3] -0.046 | [4] -0.021 | [5] 0.178 | [6] -0.001 | [7] -0.007 | [8] 0.056 | [9] 0.035 | [10] 0 | [11] 0.133 | [12] 0.267 | [13] 0.015 | [14] -0.032 | [15] 0.019 | [16] -0.013 | [17] -0.038 | [18] 0.014 | [19] 0.085 | [20] 0.202

RAB9A (UniProt P51151)
Sequence of UniProt P51151 (P51151 whole entry, looked up): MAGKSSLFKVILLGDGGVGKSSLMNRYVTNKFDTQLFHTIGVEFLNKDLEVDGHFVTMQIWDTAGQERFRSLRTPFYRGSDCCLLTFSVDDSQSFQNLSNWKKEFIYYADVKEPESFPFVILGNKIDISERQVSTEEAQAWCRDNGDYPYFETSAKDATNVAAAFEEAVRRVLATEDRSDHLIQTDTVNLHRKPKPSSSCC
active: [20] -0.252
inactive: [1] 0.036 | [2] 0.033 | [3] 0.017 | [4] 0.018 | [5] 0.017 | [6] -0.012 | [7] -0.024 | [8] 0.003 | [9] 0.054 | [10] -0.011 | [11] -0.061 | [12] -0.024 | [13] -0.001 | [14] 0.064 | [15] -0.003 | [16] 0.004 | [17] 0.034 | [18] 0 | [19] -0.034

RNASEH2A (UniProt O75792)
Sequence of UniProt O75792 (O75792 whole entry, looked up): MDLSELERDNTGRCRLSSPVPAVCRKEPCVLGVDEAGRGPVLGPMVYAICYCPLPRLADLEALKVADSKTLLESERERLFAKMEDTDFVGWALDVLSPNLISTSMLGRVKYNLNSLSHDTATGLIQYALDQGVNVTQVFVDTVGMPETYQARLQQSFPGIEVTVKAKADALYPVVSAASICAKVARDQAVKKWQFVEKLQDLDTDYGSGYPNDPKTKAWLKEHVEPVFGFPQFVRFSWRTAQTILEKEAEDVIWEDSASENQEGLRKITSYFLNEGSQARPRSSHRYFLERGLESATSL
active: [20] -0.394
inactive: [1] -0.023 | [2] -0.018 | [3] 0.022 | [4] 0.046 | [5] 0.142 | [6] -0.102 | [7] -0.024 | [8] -0.063 | [9] 0.046 | [10] 0.039 | [11] -0.062 | [12] -0.075 | [13] 0.068 | [14] 0.061 | [15] -0.002 | [16] -0.061 | [17] -0.118 | [18] 0.013 | [19] -0.019

RNPS1 (UniProt Q15287)
Sequence of UniProt Q15287 (Q15287 whole entry, looked up): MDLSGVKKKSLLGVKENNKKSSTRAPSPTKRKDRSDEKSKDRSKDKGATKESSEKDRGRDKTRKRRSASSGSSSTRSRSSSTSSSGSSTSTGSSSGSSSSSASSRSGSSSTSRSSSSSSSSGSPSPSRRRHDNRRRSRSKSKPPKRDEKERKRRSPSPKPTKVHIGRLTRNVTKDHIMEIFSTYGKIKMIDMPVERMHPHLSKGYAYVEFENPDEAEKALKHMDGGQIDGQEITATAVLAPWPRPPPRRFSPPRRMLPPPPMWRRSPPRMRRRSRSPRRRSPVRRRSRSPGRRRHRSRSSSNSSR
inactive: [1] -0.043 | [2] 0.015 | [3] 0.017 | [4] 0.031 | [5] 0.245 | [6] -0.001 | [7] -0.033 | [8] -0.024 | [9] 0.071 | [10] 0.015 | [11] 0.062 | [12] -0.155 | [13] 0.049 | [14] -0.126 | [15] -0.043 | [16] -0.008 | [17] 0.031 | [18] -0.08 | [19] 0.016 | [20] 0.006

RMC1 (UniProt Q96DM3)
active: [12] -0.416
inactive: [1] 0.037 | [2] 0.001 | [3] -0.051 | [4] 0.024 | [5] -0.031 | [6] 0.061 | [7] 0.031 | [8] 0.021 | [9] -0.013 | [10] 0.039 | [11] -0.192 | [13] 0.095 | [14] -0.025 | [15] -0.041 | [16] 0.042 | [17] -0.023 | [18] 0.005 | [19] -0.039 | [20] -0.146

SCD (UniProt O00767)
Sequence of UniProt O00767 (O00767 whole entry, looked up): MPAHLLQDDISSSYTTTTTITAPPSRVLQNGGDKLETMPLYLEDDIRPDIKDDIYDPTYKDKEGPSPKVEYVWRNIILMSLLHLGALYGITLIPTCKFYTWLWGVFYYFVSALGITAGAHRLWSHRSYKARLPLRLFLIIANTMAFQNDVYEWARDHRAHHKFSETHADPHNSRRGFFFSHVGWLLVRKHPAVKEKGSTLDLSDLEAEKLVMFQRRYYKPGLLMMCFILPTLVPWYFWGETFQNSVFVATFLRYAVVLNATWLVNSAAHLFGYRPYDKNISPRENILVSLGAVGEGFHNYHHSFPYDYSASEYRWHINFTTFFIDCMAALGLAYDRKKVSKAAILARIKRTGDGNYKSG
active: [9] -0.457
inactive: [1] -0.076 | [2] 0.037 | [3] 0.038 | [4] 0.078 | [5] -0.121 | [6] 0.022 | [7] -0.053 | [8] -0.021 | [10] 0.003 | [11] 0 | [12] 0.009 | [13] -0.063 | [14] 0.109 | [15] 0.103 | [16] 0.036 | [17] 0.008 | [18] -0.023 | [19] 0.025 | [20] 0.095

RETSAT (UniProt Q6NUM9)
Sequence of UniProt Q6NUM9 (Q6NUM9 whole entry, looked up): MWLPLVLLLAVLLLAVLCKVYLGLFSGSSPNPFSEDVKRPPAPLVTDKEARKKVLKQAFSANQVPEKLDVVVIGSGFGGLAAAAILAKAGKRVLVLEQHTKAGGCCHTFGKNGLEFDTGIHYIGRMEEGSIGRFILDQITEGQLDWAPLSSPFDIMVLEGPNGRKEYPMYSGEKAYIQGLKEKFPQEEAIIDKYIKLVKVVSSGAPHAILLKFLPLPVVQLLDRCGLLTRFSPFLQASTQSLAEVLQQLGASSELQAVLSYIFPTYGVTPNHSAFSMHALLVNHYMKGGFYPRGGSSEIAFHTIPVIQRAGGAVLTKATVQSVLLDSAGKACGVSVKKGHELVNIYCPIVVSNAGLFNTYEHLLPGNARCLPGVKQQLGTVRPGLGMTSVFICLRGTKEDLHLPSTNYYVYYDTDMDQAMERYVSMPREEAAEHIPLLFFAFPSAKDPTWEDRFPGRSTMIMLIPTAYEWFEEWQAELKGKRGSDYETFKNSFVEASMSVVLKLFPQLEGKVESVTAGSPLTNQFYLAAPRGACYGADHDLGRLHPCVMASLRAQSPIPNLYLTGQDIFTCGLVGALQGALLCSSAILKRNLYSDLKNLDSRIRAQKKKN
inactive: [1] 0.014 | [2] 0.025 | [3] 0.088 | [4] -0.037 | [5] -0.003 | [6] -0.03 | [7] -0.077 | [8] -0.091 | [9] 0.31 | [10] 0.009 | [11] -0.073 | [12] -0.073 | [13] 0.024 | [14] -0.003 | [15] -0.083 | [16] -0.012 | [17] 0.036 | [18] 0.042 | [19] -0.011 | [20] 0.053

SCG3 (UniProt Q8WXD2)
Sequence of UniProt Q8WXD2 (Q8WXD2 whole entry, looked up): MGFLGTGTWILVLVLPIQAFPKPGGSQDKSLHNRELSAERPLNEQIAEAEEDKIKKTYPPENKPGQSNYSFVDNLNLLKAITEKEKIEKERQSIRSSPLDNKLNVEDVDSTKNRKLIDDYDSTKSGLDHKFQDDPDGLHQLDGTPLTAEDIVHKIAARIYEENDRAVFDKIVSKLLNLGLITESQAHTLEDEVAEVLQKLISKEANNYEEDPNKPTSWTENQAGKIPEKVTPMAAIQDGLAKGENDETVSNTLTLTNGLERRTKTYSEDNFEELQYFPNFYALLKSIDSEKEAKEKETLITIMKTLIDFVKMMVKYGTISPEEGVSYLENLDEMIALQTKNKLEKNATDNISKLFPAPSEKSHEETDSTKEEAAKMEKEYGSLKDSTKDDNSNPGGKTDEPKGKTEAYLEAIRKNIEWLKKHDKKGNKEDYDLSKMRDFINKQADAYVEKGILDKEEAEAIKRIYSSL
active: [20] 0.6
inactive: [1] 0.134 | [2] -0.105 | [3] -0.011 | [4] -0.05 | [5] -0.071 | [6] 0.027 | [7] -0.041 | [8] 0.11 | [9] -0.043 | [10] 0.013 | [11] 0.04 | [12] 0.134 | [13] -0.013 | [14] -0.119 | [15] 0.048 | [16] 0.035 | [17] -0.099 | [18] -0.027 | [19] -0.116

RAB8B (UniProt Q92930)
Sequence of UniProt Q92930 (Q92930 whole entry, looked up): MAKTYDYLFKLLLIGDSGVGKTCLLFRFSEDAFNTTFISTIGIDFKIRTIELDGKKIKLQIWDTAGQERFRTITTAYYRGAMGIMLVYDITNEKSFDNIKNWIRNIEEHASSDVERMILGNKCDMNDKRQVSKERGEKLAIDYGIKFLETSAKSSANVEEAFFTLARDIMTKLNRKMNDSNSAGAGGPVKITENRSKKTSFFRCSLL
inactive: [1] 0.055 | [2] 0.013 | [3] 0.073 | [4] 0.081 | [5] -0.082 | [6] 0.192 | [7] 0.018 | [8] 0.109 | [9] -0.014 | [10] -0.016 | [11] 0.036 | [12] 0.033 | [13] -0.039 | [14] 0.229 | [15] -0.011 | [16] 0.003 | [17] 0.013 | [18] 0.085 | [19] -0.05 | [20] 0.227

SHCBP1 (UniProt Q8NEM2)
inactive: [1] 0 | [2] -0.032 | [3] 0 | [4] 0.07 | [5] 0.047 | [6] 0.102 | [7] 0.027 | [8] -0.014 | [9] 0.018 | [10] 0.117 | [11] -0.013 | [12] -0.052 | [13] 0.102 | [14] -0.008 | [15] -0.084 | [16] 0.117 | [17] 0.111 | [18] -0.028 | [19] 0.056 | [20] -0.139

REEP4 (UniProt Q9H6H4)
Sequence of UniProt Q9H6H4 (Q9H6H4 whole entry, looked up): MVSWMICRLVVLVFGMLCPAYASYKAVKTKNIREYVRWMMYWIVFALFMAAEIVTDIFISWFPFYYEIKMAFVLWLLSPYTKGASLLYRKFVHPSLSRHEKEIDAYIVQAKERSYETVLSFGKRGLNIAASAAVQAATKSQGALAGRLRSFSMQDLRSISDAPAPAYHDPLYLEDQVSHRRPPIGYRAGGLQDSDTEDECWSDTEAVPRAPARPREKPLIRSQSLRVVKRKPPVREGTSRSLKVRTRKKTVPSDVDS
inactive: [1] 0.08 | [2] 0.001 | [3] 0.047 | [4] -0.043 | [5] 0.107 | [6] 0.008 | [7] 0.126 | [8] 0.019 | [9] 0.011 | [10] 0.002 | [11] -0.023 | [12] -0.043 | [13] -0.011 | [14] -0.08 | [15] 0.024 | [16] 0.051 | [17] -0.015 | [18] -0.033 | [19] 0.079 | [20] -0.134

RPS3A (UniProt P61247)
inactive: [1] 0.011 | [2] 0.009 | [3] -0.081 | [4] -0.036 | [5] 0.069 | [6] -0.104 | [7] -0.095 | [8] 0.071 | [9] -0.033 | [10] -0.109 | [11] 0.133 | [12] 0.339 | [13] 0.02 | [14] -0.124 | [15] 0.028 | [16] 0.114 | [17] -0.063 | [18] -0.064 | [19] 0.138 | [20] 0.105

RNASET2 (UniProt O00584)
Sequence of UniProt O00584 (O00584 whole entry, looked up): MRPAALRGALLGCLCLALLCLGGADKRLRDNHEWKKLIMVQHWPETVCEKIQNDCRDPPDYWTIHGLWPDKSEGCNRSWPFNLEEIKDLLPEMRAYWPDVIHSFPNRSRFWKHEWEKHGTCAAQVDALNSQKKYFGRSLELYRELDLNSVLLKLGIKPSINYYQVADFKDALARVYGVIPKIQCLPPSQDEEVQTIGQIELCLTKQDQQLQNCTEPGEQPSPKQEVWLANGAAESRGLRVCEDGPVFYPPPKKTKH
inactive: [1] 0.007 | [2] 0.026 | [3] 0.033 | [4] 0.027 | [5] -0.079 | [6] -0.019 | [7] 0.004 | [8] 0.001 | [9] -0.006 | [10] -0.013 | [12] -0.196 | [13] 0.023 | [14] -0.027 | [15] 0.039 | [16] 0.045 | [17] 0.036 | [18] -0.006 | [19] -0.036
active: [11] -0.275 | [20] -0.413
